Experimental data: PubChem BioAssay AID865 (The Scripps Research Institute Molecular Screening Center, 2007)
The other results are listed elsewhere or left out. Unmarked numbers belong to inactive results.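 The calls were made as follows: active = activation above the screen-wide mean activation plus 3 SD (cut at about 8% in these data); inactive = the rest.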

Assay: activators of NFAT-driven beta-lactamase reporter, confirmation, counter-screen for GALR2 agonist project, CHO NFAT-bla cells, FRET readout (AID 865);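 also: 0% = DMSO with PBS wells and 100% = thapsigargin positive control wells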
Details: at 5.6 µM, active compounds read high

With `Cc1cccc(N2C(=O)NC(=O)/C(=C\c3cnn(-c4ccccc4)c3)C2=O)c1` the activation was 0.39%.
